An excerpt weighted towards active compounds, which were near 9.3% of everything screened.
ELG1 repair inh – ELG1-dependent DNA repair inhibition; HEK293T ELG1-luciferase reporter, luminescence, 16 h; DNA damage induced by 5-fluorouridine; Potency, µM (highest dose often 46.1 µM), inactives show at the highest dose activity change, negative = inhibition, most hits filed as inhibitors; actives 2.3% (n = 330,000); AID 504467; note: % is set by controls: 0 for no effect and ±100 for the full control effect; nearly all actives have a fitted effect of over 55% in size
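Cells (2,000 per well) received 5-fluorouridine plus test compound or DMSO and were incubated 16 hr at 37 °C, 5% CO2. Luciferase activity was read by luminescence 30 min after ONE-Glo addition; signal suppression marked inhibition of damage-induced ELG1 function.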
NPC1 prom act – activators of NPC1 promoter. Huh7 NPC1 promoter luciferase reporter, 24 h. Potency, µM (series often up to 9.22 µM), inactives show top-dose activation, usual class: activators. actives 2.4% (n = 320,000); note: % of control where 0% means no effect; nearly all actives have a fitted effect of over 60% in size
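Compounds in DMSO were transferred onto Huh7 NPC1-luciferase reporter cells pre-incubated 2 h; after 24 h at 37 °C, Amplite reagent was dispensed and luminescence recorded 10 min later.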
FLuc counter – counter-screen for miR-21 project: firefly luciferase inhibitors or activators; P08659; Potency, µM (series often up to 57.5 µM), for inactives: at the highest dose activity change, negative = inhibition, most hits filed as inhibitors; actives 6.9% (n = 360,000); purified FLuc, Km substrates, luminescence inhibition; AID 588342;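 note: plate controls were vehicle for no effect and reference inhibitor for full effect; nearly all actives have a fitted effect of over 55% in size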
Target sequence (P08659 whole entry, looked up): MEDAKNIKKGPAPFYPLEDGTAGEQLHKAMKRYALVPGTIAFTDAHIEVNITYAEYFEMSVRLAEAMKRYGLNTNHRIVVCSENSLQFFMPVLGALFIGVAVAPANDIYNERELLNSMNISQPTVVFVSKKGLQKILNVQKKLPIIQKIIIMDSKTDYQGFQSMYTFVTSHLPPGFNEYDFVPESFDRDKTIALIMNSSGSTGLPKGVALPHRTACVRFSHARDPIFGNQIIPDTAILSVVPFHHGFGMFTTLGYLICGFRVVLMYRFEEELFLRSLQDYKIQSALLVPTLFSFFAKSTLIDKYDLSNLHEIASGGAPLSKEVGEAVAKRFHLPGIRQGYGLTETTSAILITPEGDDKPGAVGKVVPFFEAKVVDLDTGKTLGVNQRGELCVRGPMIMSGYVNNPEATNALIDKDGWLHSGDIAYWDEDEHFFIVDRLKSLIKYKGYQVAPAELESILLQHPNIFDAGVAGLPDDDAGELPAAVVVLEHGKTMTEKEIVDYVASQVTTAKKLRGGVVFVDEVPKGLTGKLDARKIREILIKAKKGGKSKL
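Biochemical qHTS of compounds, final roughly 60 µM downward over six points, against 10 nM purified firefly luciferase using Km concentrations of substrates (10 uM D-luciferin, 10 uM ATP) in Tris acetate pH 7.5 buffer; luminescence output.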
SMN2 splice up – enhancers of SMN2 splice variant expression. actives 2.8% (n = 210,000). HEK293 SMN2-luciferase splicing reporter, luminescence, 30-36 h. Potency, µM (titrated, usually from 46.1 µM), without a hit: top-dose activity change, positive = activation, usual class: activators; note: % of control where 0% means no effect; nearly all actives have a fitted effect of over 55% in size
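qHTS luciferase splicing reporter: luminescence rises when SMN2 exon 7 is included in transfected HEK293 cells. Compound exposure lasted 30-36 h at 37C, with 4.5 mM final sodium butyrate as control, followed by a ONE-Glo read.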
Rab9 prom act – Rab9 promoter activation; Potency, µM (top dose mostly 9.22 µM), for the others: at the top dose activation, negative = inhibition, most hits filed as activators; Huh7 Rab9 promoter-luciferase reporter, luminescence, 24 h; AID 485297; actives 2.8% (n = 320,000); note: % of control where 0% means no effect; nearly all actives have a fitted effect of over 60% in size
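Cells were plated at 1500 per well in reduced-serum medium with 10% FBS and left 2 h. Compound in DMSO was then added for 24 h at 37 °C. Reporter signal was read by luminescence after 10 min with luciferase detection reagent.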
ELG1 genotoxic – genotoxicity induction in ELG1-luciferase HEK293T cells. Potency, µM (titrated, usually from 46 µM), for the others: at the highest dose activity change, positive = activation, actives largely listed as activators. actives 1.3% (n = 330,000). HEK293T ELG1-luciferase reporter, luminescence, 16 h; note: % of control where 0% means no effect; nearly all actives have a fitted effect of over 60% in size
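Quantitative HTS format in 1536-well plates. HEK293T ELG1-luciferase reporter cells receive test compound and are incubated 16 hr at 37 °C, 5% CO2; ONE-Glo added, 30 min room temperature, then luminescence read.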
* hit, by the source's call; u = inconclusive; x = no result given; [ ] = dose if it differs, or a comment. Calls come from the whole dose curve; as a rule, active = well fitted curve in the direction sought with a large enough effect; inconclusive = small, poorly fitted or top-dose-only effect, or another doubt; inactive = no such curve, though single readings can be large; an effect the other way counts as inactive or inconclusive. Potency is the fitted concentration of half-maximal effect.

SMILES	ELG1 repair inh	NPC1 prom act	FLuc counter	SMN2 splice up	Rab9 prom act	ELG1 genotoxic
COCCCN(Cc1ccco1)C(=O)CSc1nc2ncccc2[nH]1	11%	-5%	-2%	x	0%	-1%
CN(C)S(=O)(=O)N(CC(=O)Nc1ccc(Br)cc1F)c1ccccc1	x	x	-14%	-8%	x	x
O=C1CC(N(CCc2ccccc2)C(=S)Nc2cc(Cl)ccc2Cl)C(=O)N1c1c(Cl)cccc1Cl (configuration not stated)	-1%	-9%	0%	-36%	2%	-8%
COc1ccc(N(CC(=O)Nc2ccc(OC)c(OC)c2)S(=O)(=O)c2ccccc2)cc1Cl	u	-2%	-1%	x	10%	-5%
Cc1ccc(NC(=O)c2cccc(OCc3c(C)noc3C)c2)cc1	18%	9%	24µM*	-5%	1%	3%
O=C(CSCc1ccc(Cl)cc1)N1CCOCC1	u	11%	u	15%	-4%	10%
Cc1ccc(/C=C(\C#N)C(=O)Nc2cccc(Cl)c2)o1	x	x	-14%	u	x	x
Cc1nc(NC(=O)/C=C/c2ccco2)sc1C	u	-4%	u	11µM*	-6%	u
COCCN=C1NN=C(c2cc(C)n(CC3CCCO3)c2C)CS1 (configuration not stated)	6%	28%	u	-16%	u	12%
Cc1cc(C(C)(C)C)nc2[nH]n(-c3ccccc3)c(=O)c12	u	2%	u	-22%	-2%	-7%
Cc1cccn2c(=O)c(C(=O)N3CCN(c4ccccc4)CC3)cnc12	x	x	1%	x	x	x
O=C(Nc1ccc(Cl)cc1)OCc1ccccn1	u	2.5µM*	12µM*	13µM*	2.2µM*	18%
Clc1ccccc1CSc1cc2c(nn1)-c1ccccc1CC2	u	u	5.4µM*	20µM*	2.5µM*	u
O=C(Nc1nc(-c2ccc(Cl)s2)cs1)c1ccccc1	-4%	14%	27µM*	-25%	29%	11%
COc1ccc(COC(=O)C2CC(=O)N(Cc3ccc(C)cc3)C2)cc1 (configuration not stated)	12%	-3%	-2%	x	4%	0%
Cc1sc2nc(SCC(N)=O)n(-c3ccccc3)c(=O)c2c1C	-12%	0%	-8%	9%	-5%	8%
CC(=O)N1CCCN(Cc2cn(-c3cccc(C)c3)nc2-c2cccc(F)c2)CC1	-8%	-4%	17µM*	x	1%	-2%
CSc1ccccc1NC(=O)Nc1cccc(Cl)c1	-29%	11%	24µM*	19%	13%	1%
Nn1c(Nc2ccccc2)nc2sc3c(c2c1=O)CCC3	u	20%	9.5µM*	-51%	11%	u
COc1ccc(CCN(C)C(=O)c2ccc3c(=O)n4c(nc3c2)CCCCC4)cc1OC	16%	x	x	x	x	-1%
O=C(NNC(=O)c1ccc(NC(=O)c2ccccc2)cc1)Nc1ccccc1	u	-1%	-12%	-1%	-4%	18%
CCC(=O)N/C(N)=N/c1nc(C)c2cc(OC)ccc2n1	u	-1%	11µM*	u	23%	10µM*
OCCN1CCN(c2nc(-c3ccccc3)c3cc(Br)ccc3n2)CC1	u	0%	-1%	x	9%	-9%
CC(C)(C)c1cc(C(=O)NNc2cc(C(F)(F)F)ccc2Cl)n(Cc2ccccc2)n1	u	1%	-3%	x	17%	-9%
COc1ccc(C(C)(C)C)cc1NC(=O)c1[nH]c(C)c(C(C)=O)c1C	5.8µM*	-1%	-7%	x	-6%	4%
SMILES	ELG1 repair inh	NPC1 prom act	FLuc counter	SMN2 splice up	Rab9 prom act	ELG1 genotoxic
COc1ccc(-n2cc(CNCc3cnc4ccccn34)c(-c3cccc(F)c3)n2)cc1	-1%	5%	8.5µM*	x	1%	-14%
COc1ccc(-n2nc(C(=O)NCC(=O)N3CCC(C)CC3)c3ccccc3c2=O)c(OC)c1	u	u	1.5µM*	x	u	u
Cc1cccc(C(=O)O/N=C/c2ccc(Br)cc2)c1	u	-2%	3.4µM*	-23%	-3%	u
O=[N+]([O-])c1cc(-c2nnc(Nc3ccc(O)cc3)c3ccccc23)ccc1N1CCOCC1	18µM*	0%	-3%	-11%	-10%	-12%
CCCCCn1c(=O)[nH]c2cc(C(=O)NCc3ccc(OC)cc3)ccc2c1=O	x	x	0%	-3%	x	x
O=C(/C=C/c1cccc(F)c1)c1ccc(N2CCOCC2)cc1	u	u	1.1µM*	x	u	u
CCc1nonc1NC(=O)c1oc2ccc(F)cc2c1C	u	24%	-1%	0%	u	10%
Cc1ccc2c(c1)C=CC(C#N)N2C(=O)c1ccccc1 (configuration not stated)	1%	-17%	-7%	6.3µM*	-18%	9%
CCOc1ncccc1C(=O)Nc1ccc(C)c(S(=O)(=O)N2CCCCCC2)c1	21µM*	-2%	0%	x	-6%	-7%
CCCn1c(C)cc(=O)c2cc(NC(=O)c3ccccn3)ccc21	16µM*	1%	-1%	-12%	4%	-5%
C=CCn1c(SC(C)C(=O)NCc2ccc3c(c2)OCO3)nc2scc(-c3ccccc3)c2c1=O (configuration not stated)	u	0%	2%	-6%	5%	-5%
O=C(c1ccco1)N1CCN(C(=O)c2cc(-c3ccccc3)nc3ccccc23)CC1	u	10%	6.7µM*	8%	4%	0%
COc1ccccc1N1CCN(C(=O)c2sc3ncnc(N4CCN(c5ccccn5)CC4)c3c2C)CC1	18µM*	-2%	-1%	x	-2%	-25%
Clc1ccc(Nc2ncnc3ccc(Br)cc23)cc1	u	20%	-20%	x	1%	-9%
CC1Oc2ccccc2C=C1/C=N/NC(=O)[C@@H](C)NC(=O)OC(C)(C)C (some centres not stated)	-16%	-3%	-22%	x	0%	-7%
O=C(CCc1nnc(CCCCc2ccccc2)o1)NCCC1CCCCO1 (configuration not stated)	0%	-1%	3%	x	0%	2%
COc1ccc(S(=O)(=O)NCC2(N3CCOCC3)CCCCC2)cc1OC	-24%	-3%	3%	x	-1%	-3%
O=C(O)CCC(=O)c1ccc(-c2ccccc2)cc1	u	25%	8.5µM*	29%	u	9%
COc1ccc(NC(=O)CC2C(=O)N(c3ccc(F)cc3)C(=O)N2Cc2ccco2)cc1 (configuration not stated)	x	x	-7%	x	x	x
Cc1ccc(NC(=O)COC(=O)CCC(=O)c2ccc(Cl)cc2)cc1S(=O)(=O)N(C)C	18%	-2%	u	x	-3%	3%
c1ccc(CCc2cccnc2)nc1	x	x	x	-4%[9.22 µM]	x	x
COc1ccccc1/C(C)=N/Oc1cc(N)cc([N+](=O)[O-])c1	u	-1%	u	x	-3%	3%
COc1ccc(NC(=O)c2cccc(S(=O)(=O)N3CCc4ccccc43)c2)cn1	8.2µM*	-13%	-8%	-41%	-25%	-9%
N#Cc1cc2c(nc1SCC(=O)Nc1nccs1)CCCCC2	u	0.28µM*	0.67µM*	1µM*	0.28µM*	0.12µM*

Source: PubChem BioAssay (National Center for Advancing Translational Sciences (NCATS))
